# How the values were obtained:
# Assay in all cases: DAPPL (digital affinity profiling via proximity ligation, sequencing); 10 mM Tris-HCl pH 7.5, 50 mM NaCl, 1 mM DTT, 4% glycerol, room temperature, 30 min; GST-TFs on glutathione beads, 16-mer random dsDNA library, 0.1% formaldehyde crosslink after washing; high values mean tight binding
# Conditions in all cases: protein: recombinant; tags: N-terminal GST; dsDNA, one strand shown
# ELK1 = target: T1, ELK1 (Homo sapiens, UniProt P19419 1-428)
# T1 sequence: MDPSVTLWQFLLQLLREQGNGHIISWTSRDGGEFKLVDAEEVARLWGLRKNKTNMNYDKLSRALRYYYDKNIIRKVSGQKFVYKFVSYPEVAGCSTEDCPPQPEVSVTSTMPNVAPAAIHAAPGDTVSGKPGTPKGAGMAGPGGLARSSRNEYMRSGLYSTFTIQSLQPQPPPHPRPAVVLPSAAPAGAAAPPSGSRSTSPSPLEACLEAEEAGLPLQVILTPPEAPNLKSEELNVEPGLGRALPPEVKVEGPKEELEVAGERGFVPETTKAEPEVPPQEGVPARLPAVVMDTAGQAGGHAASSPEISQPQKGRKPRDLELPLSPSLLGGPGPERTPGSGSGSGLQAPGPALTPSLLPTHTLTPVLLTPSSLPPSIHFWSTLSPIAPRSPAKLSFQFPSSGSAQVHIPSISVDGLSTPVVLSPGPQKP
# Method in brief: (§1)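 A tag-only sample was pooled with DNA-barcoded human transcription factors that had been expressed in yeast as GST fusions and captured on glutathione beads. The pools were incubated for 30 min at room temperature with 200 nmole of a random double-stranded 16-mer DNA library in Tris/NaCl/DTT/glycerol buffer, then washed, crosslinked with 0.1% formaldehyde, proximity-ligated (BsaI/T4 ligase, 1 h, 37 °C), PCR-amplified and sequenced on an Illumina NextSeq500. Binding signal is each hexamer's read frequency for a factor divided by its frequency for the tag-only sample.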
# ERG = target: T2, ERG (Homo sapiens, UniProt P11308 1-479)
# T2 sequence: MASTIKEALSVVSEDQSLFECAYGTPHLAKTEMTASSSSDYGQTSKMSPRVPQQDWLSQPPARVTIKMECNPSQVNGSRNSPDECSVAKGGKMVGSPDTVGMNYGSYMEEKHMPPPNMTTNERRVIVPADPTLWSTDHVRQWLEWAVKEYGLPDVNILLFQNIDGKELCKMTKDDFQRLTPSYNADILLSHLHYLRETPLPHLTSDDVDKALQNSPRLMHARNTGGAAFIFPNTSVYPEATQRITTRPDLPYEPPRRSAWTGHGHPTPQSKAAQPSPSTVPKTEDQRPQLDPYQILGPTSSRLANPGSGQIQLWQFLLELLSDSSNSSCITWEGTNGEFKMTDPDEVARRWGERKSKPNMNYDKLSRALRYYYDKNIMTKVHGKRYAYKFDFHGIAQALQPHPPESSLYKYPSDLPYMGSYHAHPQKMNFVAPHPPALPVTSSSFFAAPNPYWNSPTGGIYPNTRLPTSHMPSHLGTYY
# Method in brief: as §1
# ELF1 = ELF1 (Homo sapiens, UniProt P32519 1-619)
# Sequence of ELF1 (P32519 whole entry): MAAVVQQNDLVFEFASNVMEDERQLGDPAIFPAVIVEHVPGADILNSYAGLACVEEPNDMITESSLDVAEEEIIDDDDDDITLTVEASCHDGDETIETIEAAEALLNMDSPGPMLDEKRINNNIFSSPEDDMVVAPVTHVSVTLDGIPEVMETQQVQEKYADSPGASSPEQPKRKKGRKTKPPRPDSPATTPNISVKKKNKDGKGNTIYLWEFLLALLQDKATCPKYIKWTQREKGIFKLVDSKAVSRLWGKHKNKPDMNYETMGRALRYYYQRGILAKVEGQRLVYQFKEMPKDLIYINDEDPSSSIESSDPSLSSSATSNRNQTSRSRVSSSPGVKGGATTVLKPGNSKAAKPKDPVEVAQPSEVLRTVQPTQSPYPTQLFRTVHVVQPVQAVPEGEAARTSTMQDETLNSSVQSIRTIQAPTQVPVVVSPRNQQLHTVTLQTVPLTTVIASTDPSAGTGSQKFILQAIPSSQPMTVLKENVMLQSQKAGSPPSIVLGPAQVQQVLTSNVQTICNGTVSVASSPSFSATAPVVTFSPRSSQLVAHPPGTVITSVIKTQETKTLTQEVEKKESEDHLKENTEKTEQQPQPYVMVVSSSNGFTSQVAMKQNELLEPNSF
# Method in brief: as §1
# EHF = target: T3, EHF (Homo sapiens, UniProt Q9NZC4 1-300)
# T3 sequence: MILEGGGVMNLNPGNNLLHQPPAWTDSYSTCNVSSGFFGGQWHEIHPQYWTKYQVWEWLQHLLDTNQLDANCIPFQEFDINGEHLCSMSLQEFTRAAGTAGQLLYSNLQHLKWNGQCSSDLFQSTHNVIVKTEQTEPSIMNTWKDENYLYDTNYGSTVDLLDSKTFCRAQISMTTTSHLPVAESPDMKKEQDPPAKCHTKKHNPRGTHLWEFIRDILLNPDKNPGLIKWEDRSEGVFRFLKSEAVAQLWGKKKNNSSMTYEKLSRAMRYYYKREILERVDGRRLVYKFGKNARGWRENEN
# Method in brief: as §1
# SPIB = SPIB (Homo sapiens, UniProt Q01892 1-262)
# Sequence of SPIB (Q01892 whole entry): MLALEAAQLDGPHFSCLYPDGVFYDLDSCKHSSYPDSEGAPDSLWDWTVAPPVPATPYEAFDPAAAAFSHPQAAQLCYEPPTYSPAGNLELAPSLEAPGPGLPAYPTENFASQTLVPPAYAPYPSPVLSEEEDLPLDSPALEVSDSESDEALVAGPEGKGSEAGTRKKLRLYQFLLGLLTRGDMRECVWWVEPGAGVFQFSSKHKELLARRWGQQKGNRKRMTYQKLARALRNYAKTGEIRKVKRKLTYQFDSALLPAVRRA
# Method in brief: as §1
# FEV = target: T4, FEV (Homo sapiens, UniProt Q99581 1-238)
# T4 sequence: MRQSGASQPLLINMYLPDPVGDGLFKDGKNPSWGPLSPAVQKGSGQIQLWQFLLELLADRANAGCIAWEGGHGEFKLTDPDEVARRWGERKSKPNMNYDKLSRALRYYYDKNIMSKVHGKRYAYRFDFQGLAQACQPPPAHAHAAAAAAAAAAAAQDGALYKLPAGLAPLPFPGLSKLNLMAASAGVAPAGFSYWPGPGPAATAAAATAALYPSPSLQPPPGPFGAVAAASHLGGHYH
# Method in brief: as §1
# ETV5 = ETV5 (Homo sapiens, UniProt P41161 1-510)
# Sequence of ETV5 (P41161 whole entry): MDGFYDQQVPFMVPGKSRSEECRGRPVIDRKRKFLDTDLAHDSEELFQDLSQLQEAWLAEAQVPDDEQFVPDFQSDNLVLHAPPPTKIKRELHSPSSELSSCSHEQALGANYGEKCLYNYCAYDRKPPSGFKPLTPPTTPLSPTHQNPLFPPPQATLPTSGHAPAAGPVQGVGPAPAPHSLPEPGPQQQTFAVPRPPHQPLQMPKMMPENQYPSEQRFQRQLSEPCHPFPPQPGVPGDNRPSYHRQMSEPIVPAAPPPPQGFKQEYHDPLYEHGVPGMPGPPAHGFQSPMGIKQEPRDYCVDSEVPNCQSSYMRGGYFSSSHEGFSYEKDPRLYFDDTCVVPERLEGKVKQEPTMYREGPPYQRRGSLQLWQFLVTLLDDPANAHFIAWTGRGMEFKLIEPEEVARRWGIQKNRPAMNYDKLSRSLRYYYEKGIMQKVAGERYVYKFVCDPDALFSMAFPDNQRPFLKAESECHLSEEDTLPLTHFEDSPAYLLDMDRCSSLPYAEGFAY
# Method in brief: as §1
# ELF4 = ELF4 (Homo sapiens, UniProt Q99607 1-663)
# Sequence of ELF4 (Q99607 whole entry): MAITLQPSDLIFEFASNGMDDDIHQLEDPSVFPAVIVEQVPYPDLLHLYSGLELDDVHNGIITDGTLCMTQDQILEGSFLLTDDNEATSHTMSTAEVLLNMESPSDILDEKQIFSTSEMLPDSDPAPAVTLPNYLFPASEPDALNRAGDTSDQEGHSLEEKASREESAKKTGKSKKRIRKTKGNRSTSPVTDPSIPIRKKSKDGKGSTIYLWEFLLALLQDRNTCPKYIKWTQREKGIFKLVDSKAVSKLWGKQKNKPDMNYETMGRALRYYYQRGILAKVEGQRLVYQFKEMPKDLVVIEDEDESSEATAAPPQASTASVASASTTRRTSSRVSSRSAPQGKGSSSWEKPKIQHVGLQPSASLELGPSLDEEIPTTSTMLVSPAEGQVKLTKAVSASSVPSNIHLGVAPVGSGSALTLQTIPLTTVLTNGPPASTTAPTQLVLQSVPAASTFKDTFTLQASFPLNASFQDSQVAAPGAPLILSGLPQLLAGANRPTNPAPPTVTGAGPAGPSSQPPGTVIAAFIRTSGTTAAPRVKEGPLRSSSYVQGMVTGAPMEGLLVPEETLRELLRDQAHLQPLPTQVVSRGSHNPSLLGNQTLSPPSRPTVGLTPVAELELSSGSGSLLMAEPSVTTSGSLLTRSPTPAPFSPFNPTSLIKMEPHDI
# Method in brief: as §1
# ELK4 = target: T5, ELK4 (Homo sapiens, UniProt P28324-2 1-405)
# T5 sequence: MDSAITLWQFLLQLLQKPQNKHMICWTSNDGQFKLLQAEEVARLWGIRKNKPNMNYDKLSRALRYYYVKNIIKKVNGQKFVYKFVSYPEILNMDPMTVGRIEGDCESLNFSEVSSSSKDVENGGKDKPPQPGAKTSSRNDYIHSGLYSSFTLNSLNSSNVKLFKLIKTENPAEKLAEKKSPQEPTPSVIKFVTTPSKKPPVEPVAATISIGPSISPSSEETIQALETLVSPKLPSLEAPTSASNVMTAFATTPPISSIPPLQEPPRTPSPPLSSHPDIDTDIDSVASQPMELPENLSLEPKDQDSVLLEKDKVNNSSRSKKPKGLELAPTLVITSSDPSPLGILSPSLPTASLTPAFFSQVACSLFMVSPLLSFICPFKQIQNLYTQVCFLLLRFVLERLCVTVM
# Method in brief: as §1
# ETV2 = target: T6, ETV2 (Homo sapiens, UniProt O00321 1-342)
# T6 sequence: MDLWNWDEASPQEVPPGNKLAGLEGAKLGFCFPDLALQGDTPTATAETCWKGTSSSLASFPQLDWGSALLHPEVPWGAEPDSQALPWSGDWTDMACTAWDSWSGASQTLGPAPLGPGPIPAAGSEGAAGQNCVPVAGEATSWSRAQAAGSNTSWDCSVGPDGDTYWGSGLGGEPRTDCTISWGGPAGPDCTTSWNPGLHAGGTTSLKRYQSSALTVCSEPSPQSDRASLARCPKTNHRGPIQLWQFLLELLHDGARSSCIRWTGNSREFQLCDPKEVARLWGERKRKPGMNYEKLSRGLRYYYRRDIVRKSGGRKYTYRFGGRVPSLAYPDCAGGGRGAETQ
# Method in brief: as §1
# ELF3 = target: T7, ELF3 (Homo sapiens, UniProt P78545 1-371)
# T7 sequence: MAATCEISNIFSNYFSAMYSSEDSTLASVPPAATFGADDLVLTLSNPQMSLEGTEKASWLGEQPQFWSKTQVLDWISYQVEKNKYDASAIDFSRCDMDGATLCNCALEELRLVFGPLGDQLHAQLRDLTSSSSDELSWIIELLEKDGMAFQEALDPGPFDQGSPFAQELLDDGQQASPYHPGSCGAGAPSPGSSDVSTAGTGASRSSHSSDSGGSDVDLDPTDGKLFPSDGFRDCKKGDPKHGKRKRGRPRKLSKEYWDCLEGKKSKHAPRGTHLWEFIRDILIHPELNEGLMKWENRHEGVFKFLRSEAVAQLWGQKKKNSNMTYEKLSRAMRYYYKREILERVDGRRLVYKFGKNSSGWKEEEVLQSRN
# Method in brief: as §1
# ETV1 = ETV1 (Homo sapiens, UniProt P50549 1-477)
# Sequence of ETV1 (P50549 whole entry): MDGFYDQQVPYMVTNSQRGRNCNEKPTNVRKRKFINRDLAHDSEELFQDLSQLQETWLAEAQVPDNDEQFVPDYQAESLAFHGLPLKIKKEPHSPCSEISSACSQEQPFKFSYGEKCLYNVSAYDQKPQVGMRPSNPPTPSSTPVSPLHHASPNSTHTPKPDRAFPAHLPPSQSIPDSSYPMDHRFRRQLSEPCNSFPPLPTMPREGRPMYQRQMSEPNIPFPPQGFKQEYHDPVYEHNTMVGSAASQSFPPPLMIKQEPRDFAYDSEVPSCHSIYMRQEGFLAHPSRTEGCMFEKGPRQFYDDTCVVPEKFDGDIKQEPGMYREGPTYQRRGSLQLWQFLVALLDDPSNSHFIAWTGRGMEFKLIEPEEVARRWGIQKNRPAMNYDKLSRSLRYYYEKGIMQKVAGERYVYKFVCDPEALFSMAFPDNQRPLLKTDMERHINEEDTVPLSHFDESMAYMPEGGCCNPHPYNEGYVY
# Method in brief: as §1
# ERF = target: T8, ERF (Homo sapiens, UniProt P50548 1-548)
# T8 sequence: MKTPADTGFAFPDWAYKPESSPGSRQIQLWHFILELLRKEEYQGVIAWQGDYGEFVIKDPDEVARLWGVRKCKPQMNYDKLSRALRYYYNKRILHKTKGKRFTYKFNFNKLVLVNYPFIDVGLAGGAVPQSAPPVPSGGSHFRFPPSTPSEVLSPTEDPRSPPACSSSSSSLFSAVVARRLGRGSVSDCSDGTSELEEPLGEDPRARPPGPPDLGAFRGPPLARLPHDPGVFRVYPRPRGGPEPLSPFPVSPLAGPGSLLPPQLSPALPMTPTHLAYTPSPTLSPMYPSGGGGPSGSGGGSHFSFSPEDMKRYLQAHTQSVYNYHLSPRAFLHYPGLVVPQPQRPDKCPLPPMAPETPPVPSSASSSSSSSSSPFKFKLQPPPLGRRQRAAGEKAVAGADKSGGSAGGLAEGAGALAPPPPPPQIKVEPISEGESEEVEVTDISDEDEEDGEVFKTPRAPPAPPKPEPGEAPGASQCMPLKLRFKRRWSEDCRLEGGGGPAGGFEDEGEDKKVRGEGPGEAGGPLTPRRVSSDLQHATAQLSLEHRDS
# Method in brief: as §1
# ETV3L = target: T9, ETV3L (Homo sapiens, UniProt Q6ZN32 1-361)
# T9 sequence: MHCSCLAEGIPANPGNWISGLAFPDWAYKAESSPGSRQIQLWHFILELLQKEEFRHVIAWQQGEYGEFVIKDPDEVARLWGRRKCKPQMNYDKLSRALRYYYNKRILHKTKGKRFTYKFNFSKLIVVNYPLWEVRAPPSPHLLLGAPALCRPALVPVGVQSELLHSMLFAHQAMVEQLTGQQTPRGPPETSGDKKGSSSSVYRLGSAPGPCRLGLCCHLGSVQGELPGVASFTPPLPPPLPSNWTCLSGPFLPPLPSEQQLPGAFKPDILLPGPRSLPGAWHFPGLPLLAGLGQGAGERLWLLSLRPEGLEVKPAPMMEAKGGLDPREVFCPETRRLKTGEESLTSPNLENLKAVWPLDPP
# Method in brief: as §1
# ETS2 = target: T10, ETS2 (Homo sapiens, UniProt P15036 1-469)
# T10 sequence: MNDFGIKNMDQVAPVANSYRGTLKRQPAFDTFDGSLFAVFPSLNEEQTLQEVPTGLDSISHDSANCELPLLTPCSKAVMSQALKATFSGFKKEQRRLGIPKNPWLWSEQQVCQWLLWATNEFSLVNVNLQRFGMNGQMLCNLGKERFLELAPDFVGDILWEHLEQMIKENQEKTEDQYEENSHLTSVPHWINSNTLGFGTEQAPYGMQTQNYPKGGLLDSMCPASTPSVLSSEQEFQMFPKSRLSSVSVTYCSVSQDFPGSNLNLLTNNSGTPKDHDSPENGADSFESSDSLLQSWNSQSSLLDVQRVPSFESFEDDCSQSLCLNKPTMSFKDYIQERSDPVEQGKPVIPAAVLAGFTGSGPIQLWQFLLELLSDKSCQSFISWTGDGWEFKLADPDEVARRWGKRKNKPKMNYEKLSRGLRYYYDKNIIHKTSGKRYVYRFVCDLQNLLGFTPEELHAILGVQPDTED
# Method in brief: as §1
# SPDEF = target: T11, SPDEF (Homo sapiens, UniProt O95238 1-335)
# T11 sequence: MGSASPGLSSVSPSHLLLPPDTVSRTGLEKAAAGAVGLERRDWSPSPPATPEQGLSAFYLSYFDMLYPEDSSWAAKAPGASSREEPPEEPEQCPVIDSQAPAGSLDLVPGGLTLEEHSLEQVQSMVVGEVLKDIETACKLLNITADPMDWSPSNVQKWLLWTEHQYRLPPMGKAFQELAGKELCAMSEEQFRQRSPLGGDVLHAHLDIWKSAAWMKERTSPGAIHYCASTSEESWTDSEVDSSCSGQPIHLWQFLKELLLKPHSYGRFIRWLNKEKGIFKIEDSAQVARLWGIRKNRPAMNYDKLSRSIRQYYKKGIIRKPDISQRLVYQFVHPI
# Method in brief: as §1
# ETV3 = target: T12, ETV3 (Homo sapiens, UniProt P41162-2 1-143)
# T12 sequence: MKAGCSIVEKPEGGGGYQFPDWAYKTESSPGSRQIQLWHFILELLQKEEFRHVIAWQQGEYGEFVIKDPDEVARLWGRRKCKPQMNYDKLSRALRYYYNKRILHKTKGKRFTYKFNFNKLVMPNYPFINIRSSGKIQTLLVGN
# Method in brief: as §1
# ETV6 = ETV6 (Homo sapiens, UniProt P41212 1-452)
# Sequence of ETV6 (P41212 whole entry): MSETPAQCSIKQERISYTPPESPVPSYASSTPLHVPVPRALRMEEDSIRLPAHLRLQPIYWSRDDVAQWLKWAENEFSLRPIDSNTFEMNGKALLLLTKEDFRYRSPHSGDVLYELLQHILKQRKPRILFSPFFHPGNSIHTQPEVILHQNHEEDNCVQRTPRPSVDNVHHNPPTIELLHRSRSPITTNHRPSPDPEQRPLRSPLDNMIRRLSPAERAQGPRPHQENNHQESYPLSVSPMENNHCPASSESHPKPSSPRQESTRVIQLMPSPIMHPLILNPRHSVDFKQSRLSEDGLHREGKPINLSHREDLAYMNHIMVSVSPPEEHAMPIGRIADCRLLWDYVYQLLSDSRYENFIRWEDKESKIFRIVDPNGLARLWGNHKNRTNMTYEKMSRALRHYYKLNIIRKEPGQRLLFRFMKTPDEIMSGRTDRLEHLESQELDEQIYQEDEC
# Method in brief: as §1
sequence,measurement,setting,value
CAAGTT,binding signal,ELK1,"1.06 fold enrichment (6-mer frequency, TF over GST control)"
same,binding signal,ERG,"1.08 fold enrichment (6-mer frequency, TF over GST control)"
same,binding signal,ELF1,"1.06 fold enrichment (6-mer frequency, TF over GST control)"
same,binding signal,EHF,"1.02 fold enrichment (6-mer frequency, TF over GST control)"
same,binding signal,SPIB,"1.1 fold enrichment (6-mer frequency, TF over GST control)"
same,binding signal,FEV,"1.02 fold enrichment (6-mer frequency, TF over GST control)"
same,binding signal,ETV5,"1.08 fold enrichment (6-mer frequency, TF over GST control)"
same,binding signal,ELF4,"1.09 fold enrichment (6-mer frequency, TF over GST control)"
same,binding signal,ELK4,"1.08 fold enrichment (6-mer frequency, TF over GST control)"
same,binding signal,ETV2,"1.03 fold enrichment (6-mer frequency, TF over GST control)"
same,binding signal,ELF3,"1.06 fold enrichment (6-mer frequency, TF over GST control)"
same,binding signal,ETV1,"1.05 fold enrichment (6-mer frequency, TF over GST control)"
same,binding signal,ERF,"1.2 fold enrichment (6-mer frequency, TF over GST control)"
same,binding signal,ETV3L,"1.1 fold enrichment (6-mer frequency, TF over GST control)"
same,binding signal,ETS2,"1.13 fold enrichment (6-mer frequency, TF over GST control)"
same,binding signal,SPDEF,"1.02 fold enrichment (6-mer frequency, TF over GST control)"
same,binding signal,ETV3,"1.16 fold enrichment (6-mer frequency, TF over GST control)"
same,binding signal,ETV6,"1.09 fold enrichment (6-mer frequency, TF over GST control)"
